Laboratory results from PubChem BioAssay AID449762 (Southern Research Specialized Biocontainment Screening …, 2010).
In all, about 330,000 compounds went through this assay and about 1,900 (0.58%) were called active. Inconclusive results (about 4%) are left out. A selection follows. Results with a measured potency or affinity are listed apart. A number with no mark means an inactive call. No stated cut-off is given here; in the data, inconclusive means inhibition above about 70% without an active follow-up result; inactive means below that.

Test: M. tuberculosis growth inhibition, HTS (AID 449762);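 further: bacterial growth assessed after seven days of incubation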
Details: M. tuberculosis H37Rv growth inhibition, 7H9 media; at 25 µM; stronger effect = higher value
With CCOC(=O)Cc1csc(NS(=O)(=O)Cc2ccccc2)n1 the inhibition was -4.69%.
With Cc1ccc2cccc(OCC(=O)NCCC3=CCCCC3)c2n1 the inhibition was 37.1%.
Cc1ccc(C(=O)N/C(=C\c2cccs2)C(=O)N2CCN(C)CC2)cc1C showed an inhibition of 0.74%.
In the case of CN1C(=O)[C@H]2[C@@H](/C=C/c3ccccc3)N3C(=O)CN(Cc4ccccn4)C(=O)[C@@]3(Cc3ccccc3)[C@H]2C1=O, the inhibition is reported as -6.69%.
With COc1ccc(-c2nc(C3CCCCC3)c3cc(OC)ccc3n2)cc1 the inhibition was 8.29%.
With COc1ccc2nc(C3CCCCC3)nc(C3CCCCC3)c2c1 the inhibition was 0.84%.
O=C(NCCC1=CCCCC1)C1CCN(S(=O)(=O)c2ccccc2C(F)(F)F)CC1 gave an inhibition of -3.46%.
In the case of COCCOc1cc(NC(=O)c2ccccc2)c(Cl)cc1Cl, the inhibition is reported as 15%.
For CC(=O)c1cnc2c(-c3ccc(Cl)cc3)cnn2c1C, the inhibition was -5.22%.
With Nc1c(-c2ccc(Cl)cc2)cnc2c(-c3ccccc3)cnn12 the inhibition was -2.52%.
With COc1ccccc1NC(=O)CSc1nc2ccccc2c(=O)n1C the inhibition was 0.03%.
COc1ccc(-c2nn(-c3ccccc3)cc2CNC(=O)c2cccc([N+](=O)[O-])c2)cc1 gave an inhibition of 8.99%.
Work on c1cncc(-c2ccc3ncnc(NCc4cccs4)c3c2)c1 yielded an inhibition of 0.82%.
Compound CCOC(=O)N1CCN(CCC(=O)Nc2ccc(OC(F)(F)F)cc2)CC1 has an inhibition of 18.8%.
With Cc1cc2cc(CNC(=S)NC3CCCCC3)ccc2[nH]1 the inhibition was 4.14%.
Cc1ccc(CNC(=O)NC2CCCCC2)cc1 gave an inhibition of -3.64%.
Cc1ccc(N2C(=O)N(CC(=O)Nc3ccc(C)cc3Cl)C(=O)C2C)cc1 (stereo not drawn) gave an inhibition of -3.9%.
Cc1ccc2cccc(N)c2n1 showed an inhibition of 1.54%.
In the case of Cc1ccc2c(C)ccc(O)c2n1, the inhibition is reported as -1.61%.
Work on COc1ccc(CC(=O)N2CCC3(CC2)NCCc2[nH]cnc23)cc1 yielded an inhibition of 2.98%.
Work on COc1ccccc1N1CCN(C2CCCN(C(=O)c3cccc(-c4ccco4)c3)C2)CC1 (stereo not drawn) yielded an inhibition of 2.87%.
For O=C(c1ccoc1)N1CCCC(N2CCN(c3ccc(F)cc3)CC2)C1 (stereo not drawn), the inhibition was -11.5%.
With CCOc1ccc(C2OC(=O)Cc3cc(OC)c(OC)cc32)cc1 (stereo not drawn) the inhibition was -2.13%.
In the case of Cc1cccc(N2CCN(S(=O)(=O)c3cn(C)cn3)CC2)c1C, the inhibition is reported as -3.87%.
Nc1cc(Cl)ccc1Oc1ccc(Cl)cc1 showed an inhibition of 4.14%.
Work on Nc1cc(Cl)ccc1Oc1ccccc1 yielded an inhibition of -2.47%.
Work on CN(CC(=O)Nc1ccc(F)c(F)c1F)c1ncnc2sccc12 yielded an inhibition of 1.29%.
Compound O=C(CNC(=O)c1cnccn1)Nc1ccc(F)c(F)c1F has an inhibition of -5.9%.
COCCN(C(=O)/C=C/c1ccccc1)c1c(N)n(Cc2ccccc2)c(=O)[nH]c1=O gave an inhibition of -1.36%.
Compound O=C(O)c1ccc(N/N=C/C2=C(N3CCOCC3)C(=C\c3ccccc3)/CC2)cc1 has an inhibition of 0.66%.
For O=CC1=C(N2CCOCC2)/C(=C\c2ccccc2)CC1, the inhibition was -3.36%.
O=C(Cc1ccccc1)NNC1CC(=O)N(c2ccc(Br)cc2)C1=O (stereo not drawn) gave an inhibition of 0.86%.
O=C(NNC1CC(=O)N(c2ccc(Br)cc2)C1=O)c1cccnc1 (stereo not drawn) gave an inhibition of 1.55%.
With Cc1nn(C(C)C(=O)NCCCN(Cc2ccccc2)C(C)C)c(=O)c2c1sc1ccccc12 (stereo not drawn) the inhibition was -3.36%.
C=CCC1c2cccc(C(=O)O)c2C(=O)N1c1cccc(C)c1 (stereo not drawn) gave an inhibition of 0.68%.
Cc1cccc(Nc2nc(-c3ccc(O)cc3O)cs2)n1 showed an inhibition of 6.03%.
In the case of COc1ccc(-n2ncc3c(N4CCC(C(N)=O)CC4)ncnc32)cc1, the inhibition is reported as 2.74%.
Work on CCOC(=O)C1CCN(c2ncnc3c2cnn3-c2ccc(Cl)cc2)CC1 yielded an inhibition of 5.45%.
Work on O=C(c1cnn(Cc2ccccc2)c1)N1CCN(S(=O)(=O)/C=C/c2ccccc2)CC1 yielded an inhibition of 6.35%.
Work on COC(=O)c1c(NC(=O)CN2CCOCC2)sc2c1CCC(C)C2 (stereo not drawn) yielded an inhibition of 3.32%.
With COCC(=O)Nc1sc2c(c1C(=O)OC)CCC(C)C2 (stereo not drawn) the inhibition was 9.87%.
Work on COCC(=O)Nc1cccc(-c2ccc3nncn3n2)c1 yielded an inhibition of 0.62%.
With CCCCCc1ccc(-c2cn(CC3CCCCC3)nn2)cc1 the inhibition was 5.3%.
Compound CCn1cc(C(=O)NC(=S)Nc2ccccc2Br)cn1 has an inhibition of -4.11%.
CCn1c(C)nc2cc(C(=O)NNC(=O)Nc3cccc(Cl)c3)ccc21 gave an inhibition of 2.59%.
With CCn1c(C)c(C)c2cc(C(=O)NC3CCCCCC3)ccc21 the inhibition was 0.46%.
COc1ccc(-c2cc(C(=O)N/N=C/c3cccnc3)c3ccccc3n2)cc1 gave an inhibition of -8.58%.
Work on CC(C)=CC(=O)N1CC[C@@H](N2CCN(c3ccccc3F)CC2)[C@H](O)C1 yielded an inhibition of -5.32%.
With COc1ccccc1/C=N/Nc1cc(C)nc2ccc(C)cc12 the inhibition was -11.1%.
Compound COc1ccc(/C=N/Nc2nc(C)cc(-c3ccccc3)n2)c(OC)c1 has an inhibition of 7.29%.
In the case of CC(C)Oc1cccc(OCCN2C(=O)c3ccccc3C2=O)c1, the inhibition is reported as 7.3%.
With NC(=S)NNC(=O)Nc1ccc(Cl)c(Cl)c1 the inhibition was -11.5%.
Work on NC(=S)NNc1ccnc2cc(Cl)ccc12 yielded an inhibition of 41.1%.
For CCOc1ccccc1N1CCN(CC(O)COCc2cccs2)CC1 (stereo not drawn), the inhibition was 7%.
Work on C=CCn1c(CCCOc2ccc(Cl)cc2Cl)nnc1SCC(=O)Nc1nccs1 yielded an inhibition of -6.64%.
Work on O=C(/C=C/c1cccs1)N1CCN(Cc2ccc3c(c2)OCO3)CC1 yielded an inhibition of 49.9%.
With O=C(O)/C=C/C(=O)N1CCN(Cc2ccc3c(c2)OCO3)CC1 the inhibition was -4.14%.
Work on C=CCn1c(SCC(=O)N(CC)CC)nc(O)cc1=O yielded an inhibition of 1.96%.
In the case of COc1cccc(/C=N/NC(=O)CNC(=O)/C=C\c2ccccc2)c1O, the inhibition is reported as 0.24%.
In the case of O=C(Nc1ccccc1Cl)c1ccc(Cl)cc1Cl, the inhibition is reported as 64.5%.
In the case of O=C(O)CCCCCN1C(=O)CSC1=S, the inhibition is reported as -1.88%.
Work on O=C(O)CN1C(=O)CSC1=S yielded an inhibition of 3.79%.
O=C(CN1CCN(Cc2ccccc2F)C1=O)NCC1CCCO1 (stereo not drawn) showed an inhibition of 1.03%.
